Laboratory results taken from PubChem BioAssay (NCATS).
Results filed as inconclusive are left out. Active and inactive are the calls of the source. Calls follow the shape of the dose curve; as a rule, active = well fitted curve in the direction sought with a large enough effect; inconclusive = small, poorly fitted or top-dose-only effect, or another doubt; inactive = no such curve, though single readings can be large; an effect the other way counts as inactive or inconclusive.

Assays:
[1] = target: Voltage-gated inwardly rectifying potassium channel KCNH2 (Homo sapiens) (UniProt Q12809); assay: qHTS Assay for Small Molecule Inhibitors of the Human hERG Channel Activity (AID 588834);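 also: top concentration of the series differs between compounds; lower thallium flux fluorescence means stronger hERG block; nearly all actives have a fitted effect of over 50% in size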
Sequence of Voltage-gated inwardly rectifying potassium channel KCNH2 (Homo sapiens) (Q12809 whole entry, looked up): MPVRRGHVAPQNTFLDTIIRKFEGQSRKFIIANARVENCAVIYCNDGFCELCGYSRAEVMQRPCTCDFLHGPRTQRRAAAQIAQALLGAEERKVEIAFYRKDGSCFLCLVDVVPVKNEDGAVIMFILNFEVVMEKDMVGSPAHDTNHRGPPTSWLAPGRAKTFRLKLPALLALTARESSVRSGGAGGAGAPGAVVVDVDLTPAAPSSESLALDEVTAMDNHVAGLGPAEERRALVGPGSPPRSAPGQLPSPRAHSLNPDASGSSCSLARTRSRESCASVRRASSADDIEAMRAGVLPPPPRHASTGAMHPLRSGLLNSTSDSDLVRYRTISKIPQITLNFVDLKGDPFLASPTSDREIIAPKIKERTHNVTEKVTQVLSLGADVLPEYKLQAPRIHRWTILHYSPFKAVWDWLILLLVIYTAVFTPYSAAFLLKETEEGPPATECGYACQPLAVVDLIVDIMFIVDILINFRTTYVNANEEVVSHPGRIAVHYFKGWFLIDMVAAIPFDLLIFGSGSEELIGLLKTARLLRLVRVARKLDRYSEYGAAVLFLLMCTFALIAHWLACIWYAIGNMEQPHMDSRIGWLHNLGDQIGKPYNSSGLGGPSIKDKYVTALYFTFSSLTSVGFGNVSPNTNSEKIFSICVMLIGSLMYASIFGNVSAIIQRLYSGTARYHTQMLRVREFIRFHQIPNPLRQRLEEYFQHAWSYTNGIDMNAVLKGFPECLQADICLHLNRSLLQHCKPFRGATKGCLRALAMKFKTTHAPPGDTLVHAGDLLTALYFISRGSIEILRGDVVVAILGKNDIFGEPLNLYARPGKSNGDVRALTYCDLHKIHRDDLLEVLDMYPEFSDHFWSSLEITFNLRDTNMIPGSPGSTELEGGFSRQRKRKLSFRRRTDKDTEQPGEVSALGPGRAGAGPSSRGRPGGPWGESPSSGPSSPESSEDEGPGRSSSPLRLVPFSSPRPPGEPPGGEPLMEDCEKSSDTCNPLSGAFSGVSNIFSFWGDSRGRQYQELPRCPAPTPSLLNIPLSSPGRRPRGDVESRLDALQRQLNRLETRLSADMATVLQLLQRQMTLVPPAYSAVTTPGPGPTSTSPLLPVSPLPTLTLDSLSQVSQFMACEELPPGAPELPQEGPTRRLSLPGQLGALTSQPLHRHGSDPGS
Method in brief: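 hERG block measured as reduced thallium-dye (FluxOR) fluorescence after stimulation buffer addition, read over 2 min. Cells were hERG-BacMam-transduced U2OS exposed to compound ~10 min […]; concentration-response fitted with Hill equation for AC50.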

[2] = target: Luciferin 4-monooxygenase (Photinus pyralis) (UniProt P08659); assay: Biochemical firefly luciferase enzyme assay for NPC (AID 624030);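 also: purified P. pyralis luciferase at 10 nM with luciferin and ATP substrate; series mostly up to about 59 µM; nearly all actives have a fitted effect of over 70% in size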
Sequence of Luciferin 4-monooxygenase (Photinus pyralis) (P08659 whole entry, looked up): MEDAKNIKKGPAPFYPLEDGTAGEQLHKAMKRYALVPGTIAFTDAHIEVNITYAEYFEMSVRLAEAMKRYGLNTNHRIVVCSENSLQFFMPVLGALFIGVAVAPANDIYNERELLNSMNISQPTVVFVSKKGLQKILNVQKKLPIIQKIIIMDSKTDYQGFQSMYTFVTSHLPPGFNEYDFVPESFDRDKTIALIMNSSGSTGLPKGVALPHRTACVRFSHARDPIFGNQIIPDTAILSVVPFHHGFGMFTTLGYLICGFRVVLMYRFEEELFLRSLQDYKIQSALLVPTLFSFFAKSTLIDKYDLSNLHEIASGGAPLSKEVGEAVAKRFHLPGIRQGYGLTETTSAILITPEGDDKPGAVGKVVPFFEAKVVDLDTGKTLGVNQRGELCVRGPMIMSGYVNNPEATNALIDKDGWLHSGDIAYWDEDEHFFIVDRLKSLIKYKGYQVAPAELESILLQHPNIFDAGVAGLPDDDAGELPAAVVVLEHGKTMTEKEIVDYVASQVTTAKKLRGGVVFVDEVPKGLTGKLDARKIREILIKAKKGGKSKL
Method in brief: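 Purified P. pyralis luciferase at 10 nM in 50 mM Tris Acetate (final), luminescence read within 5 minutes of enzyme addition to compounds. Activity normalised to PTC124 versus DMSO; concentration-response curves classed by r2, magnitude and activity.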

[3] = S16 Schwann cell viability assay (CellTiter-Glo assay) (AID 624031);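 also: native untransfected S16 rat Schwann cells; series mostly up to about 58 µM; nearly all actives have a fitted effect of over 70% in size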
Method in brief: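 Counter-screen for cytotoxicity: parental S16 rat Schwann cells lacking the PMP22 reporters, treated 24 h with compound, viability from cellular ATP by CellTiter-Glo luminescence, normalized to DMSO (0%) and no-cell wells.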

Measured: Potency

O=P(O)(O)C(O)(Cn1ccnc1)P(=O)(O)O
inactive: [1] | [2] | [3]

O=C(O)c1cc(=O)c2c(OCC(O)COc3cccc4oc(C(=O)O)cc(=O)c34)cccc2o1
inactive: [1] | [2] | [3]

Cc1cc(=O)oc2cc(O)ccc12
inactive: [1] | [2] | [3]

CC[C@]1(O)C[C@H]2CN(CCc3c([nH]c4ccccc34)[C@@](C(=O)OC)(c3cc4c(cc3OC)N(C=O)[C@H]3[C@@](O)(C(=O)OC)[C@H](OC(C)=O)[C@]5(CC)C=CCN6CC[C@]43[C@@H]65)C2)C1
inactive: [1] | [2] | [3]
